Common to all, as to experiment: NCI-60 one-dose screen, 48 h (100 = growth as untreated, 0 = no growth, -100 = all killed)
What all share (conditions): 10 µM unless noted

For experiment [1], the system named is RPMI-8226 leukemia.
The test system of experiment [2] is OVCAR-8 ovarian.
In experiment [3] the test system is OVCAR-5 ovarian.
Experiment [4] concerns OVCAR-4 ovarian.
The subject of experiment [5] is SK-OV-3 ovarian.
The test system of experiment [6] is IGROV1 ovarian.
The subject of experiment [7] is OVCAR-3 ovarian.
Experiment [8] deals with HS 578T breast.
The subject of experiment [9] is NCI/ADR-RES ovarian.
The test system of experiment [10] is T-47D breast.
Experiment [11] concerns BT-549 breast.
Experiment [12] concerns MDA-MB-435 melanoma.
Experiment [13] concerns SW-620 colon.
Experiment [14] concerns MCF7 breast.
In experiment [15] the test system is HCT-116 colon.
Experiment [16] deals with HCC-2998 colon.
In experiment [17] the test system is KM12 colon.

Compounds without any hit were thinned out: in the full panel of roughly 83,000, 20% have a hit.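 Method: cells in 96-well plates; compound added at one concentration; 48 h incubation; percent growth measured; values under 10 scored active.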 Unmarked numbers belong to inactive results. Active and inactive are the calls of the source.

Turning to `CCN1CCN(Cc2ccc(NC(=O)Nc3nc4ccc(Oc5ccnc(C(=O)NC)c5)cc4s3)cc2C(F)(F)F)CC1`, the growth is -22.9% (active) in experiment [1]; -18.6% (active) in experiment [2]; -40.6% (active) in experiment [3]; -64.1% (active) in experiment [4]; -2.46% (active) in experiment [5]; -12.2% (active) in experiment [6]. Further, the growth in experiment [7] is -74.1% (active); in experiment [8], -38.6% (active); in [9] it was -12.7% (active); in experiment [10], -27.9% (active); in [11], -69.1% (active); in experiment [12] it was -36.5% (active). For the same compound, the growth in experiment [13] is -52.7% (active); in experiment [14] it was -39.3% (active); in experiment [15], -66.1% (active); in experiment [16], -33.6% (active); in experiment [17], -61.6% (active).

For `CCN(CC)CC#CCOC(=O)[C@]1(C)CCC[C@@]2(C)[C@H]1CC(C=O)=C1C=C(C(C)C)CC[C@@H]12`, the growth in [1] was 27.8%; in [2], 73.5%; in experiment [3], 82.7%; in experiment [4] it was 69.5%; in experiment [5], 73.4%; in experiment [6] it was 63.2%. Also, the growth in [7] is 69.1%; in experiment [8], 67.1%; in experiment [9], 70.9%; in [10], 41.8%; in experiment [11], 53%; in experiment [12], 76.4%. The growth in experiment [13] is 57.2%; in experiment [14], 68.1%; in experiment [15], 36.1%; in experiment [16], 94.6%; in [17], 55.3%.

Regarding `c1ccc2sc(SCCCn3ccnc3)nc2c1`, the growth is 79% in experiment [1]; 88.2% in experiment [2]; 118% in [3]; 93.2% in [4]; 90.2% in experiment [5]; 103% in experiment [6]. Besides, the growth was 86.4% in experiment [7]; 102% in [8]; 94.2% in experiment [9]; 75.5% in experiment [10]; 96.8% in experiment [11]; 97.6% in [12]. In addition, the growth in experiment [13] was 97.4%; in experiment [14], 88.1%; in [15], 92.5%; in experiment [16], 94.1%; in experiment [17] it was 97.8%.

Turning to `COc1cc2cc(COc3nccc(-c4ccc(Cl)cc4)n3)c(=O)[nH]c2cc1OC`, the growth is -28.4% (active) in [1]; 81.3% in experiment [2]; 96.7% in experiment [3]; 82.5% in [4]; 89.9% in experiment [5]; 79.6% in experiment [6]. Moreover, the growth is 90.4% in experiment [7]; 67.3% in [8]; 84.2% in experiment [9]; 85.5% in [10]; 86.4% in experiment [11]; 65.6% in [12]. In addition, the growth was 36.5% in experiment [13]; 46.3% in [14]; 53.4% in experiment [15]; 11.7% in experiment [16]; 76.2% in experiment [17].

In the case of `COc1ccc(/C=C2\N=C3Sc4cc(Cl)ccc4C(=O)N3C2=O)cc1`, the growth is 101% in [1]; 94.6% in experiment [2]; 98.1% in experiment [3]; 103% in experiment [4]; 98.1% in [5]; 107% in experiment [6]. For the same compound, the growth in experiment [7] is 104%; in [8] it was 102%; in experiment [9] it was 106%; in experiment [10], 92%; in experiment [11], 114%; in experiment [12], 102%. Also, the growth is 97.1% in experiment [13]; 94.7% in [14]; 104% in [15]; 118% in experiment [16]; 104% in experiment [17].

Regarding `Cc1nc2nc(N)nc(N)c2nc1C`, the growth in experiment [1] was 100%; in experiment [2], 96.2%; in experiment [3], 93.6%; in [4], 96.4%; in experiment [5] it was 103%; in experiment [6], 108%. Besides, the growth in [7] was 98%; in [8] it was 99.6%; in experiment [9], 102%; in experiment [10], 91.2%; in experiment [11], 89.4%; in [12], 99.5%. In addition, the growth was 100% in experiment [13]; 97.9% in experiment [14]; 94.3% in experiment [15]; 99% in experiment [16]; 102% in experiment [17].

In the case of `CC[C@H](Nc1cc(C)nc(N)n1)c1nc2cccc(NCc3ccc(C(=O)NO)cc3)c2c(=O)n1-c1ccccc1`, the growth in experiment [1] was -17.9% (active); in experiment [2], 17.7%; in experiment [3] it was 32.3%; in experiment [4], 49.3%; in experiment [5], 29.8%; in experiment [6], -4.45% (active). Moreover, the growth is 16.4% in experiment [7]; 32.1% in experiment [8]; 90.6% in experiment [9]; 18.7% in [10]; 49.1% in [11]; -15% (active) in experiment [12]. Moreover, the growth in experiment [13] was -10.8% (active); in [14], 24.7%; in [15], -18.7% (active); in experiment [16], 19.9%; in experiment [17] it was 13.1%.

With `COc1ccc2[nH]c(=O)c(/C=C/C(=O)c3ccc(Nc4nccc(-c5ccc6ccccc6c5)n4)cc3)cc2c1`, the growth in experiment [1] is 105%; in experiment [2], 100%; in experiment [3] it was 104%; in [4] it was 131%; in experiment [5] it was 105%; in [6], 98.9%. For the same compound, the growth in [7] was 105%; in experiment [8], 98.8%; in [9], 99.2%; in experiment [10], 97.2%; in [11], 98.9%; in [12], 108%. For the same compound, the growth in [13] is 97.1%; in experiment [14] it was 92.8%; in experiment [15], 91.1%; in experiment [16] it was 104%; in experiment [17] it was 93.3%.

With `CCOC(=O)C(=Cc1ccccc1F)C(=O)OCC`, the growth is 93.1% in [1]; 105% in [2]; 106% in experiment [3]; 97% in [4]; 106% in [5]; 95.2% in experiment [6]. Further, the growth in experiment [7] is 95.2%; in [8], 104%; in [9], 100%; in experiment [10] it was 67.4%; in experiment [11], 87.4%; in experiment [12], 84.6%. In addition, the growth in experiment [13] is 107%; in [14] it was 58.6%; in experiment [15], 75.1%; in experiment [16] it was 110%; in experiment [17], 84.7%.

The values above are taken from PubChem BioAssay (NCI).
